# Experimental data from PubChem BioAssay (NCI).
# The panel holds about 83,000 compounds, 20% with a hit somewhere; the sample as a whole holds those more often.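 Activity criterion: percent growth below 10, measured after cells in 96-well plates were exposed to a single compound concentration for 48 hours.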 The source made the active and inactive calls.
# Test system: MOLT-4 leukemia
# Assay: NCI-60 one-dose screen, 48 h (100 = growth as untreated, 0 = no growth, -100 = all killed)
# Conditions: 10 µM unless noted
row,SMILES,growth
1,O=C1CN(Cc2ccc(C(=O)NO)cc2)C(=O)[C@@H](Cc2ccccc2)N1,101% (inactive)
2,COc1ncc(-c2ccc3nccc(C#CCCCCC(=O)NO)c3c2)cc1NS(=O)(=O)c1ccc(F)cc1F,-18% (active)
3,CCCCCN(CCCCC)CCCCCCCCN1CCCc2ccccc21,27.7% (inactive)
4,CC1Cc2c(Cl)ncnc2N(C)c2ccc(O)cc21 (centres undefined),67.6% (inactive)
5,FC(F)(F)c1ccc2c(c1)Sc1ccccc1N2,88.7% (inactive)
6,Cc1ccc2c(n1)C(=O)C(Cl)=C(Nc1ccc(N3CCN(C)CC3)cc1)C2=O,-25.6% (active)
7,C1=C[C@H]2O[C@@H]1c1ccc3[nH]ccc3c12,56% (inactive)
8,CC1(C)CC[C@]2(C(=O)O)CC[C@]3(C)[C@H](CC[C@@H]4[C@@]5(C)CCC(=O)C(C)(C)[C@@H]5CC[C@]43C)[C@H]2[C@H]1OC(=O)C(F)(F)F,-26.4% [100 µM] (active)
9,[2H]C1([2H])CCN(C(=O)C2CC2)c2cc(NS(=O)(=O)c3ccc(-c4cccc(C(N)=O)c4)cc3)ccc21,44.3% (inactive)
10,CCOC(=O)c1sc2nc(-c3cc(OC)c(OC)c(OC)c3)nc(N3CCOCC3)c2c1C,17.1% (inactive)
11,O=C(CCN1CCCCC1)c1ccc(Cl)cc1,108% (inactive)
12,O=C1CC(C(F)(F)F)Cc2nc3ccc(Br)cc3cc21 (centres undefined),77.8% (inactive)
13,NC(=O)c1cccc(-c2ccc(S(=O)(=O)Nc3ccc4c(c3)N(C(=O)C3CC3)CCC4)cc2)c1,57.8% (inactive)
14,CCOC(=O)CCC[P+](c1ccccc1)(c1ccccc1)c1ccccc1,72% (inactive)
